Compound activity deposited in PubChem BioAssay by National Center for Advancing Translational Sciences (NCATS).
TRHR agonist: agonists of human TRH receptor; AID 493084; TRHR cells, calcium flux fluo-8, FDSS agonist mode; P34981; 0.18% of 360,000 active; activation, % at 2 µM; also: 0% is about no effect
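In this calcium-flux screen, cells bearing human TRHR are dye-loaded with fluo-8, baselined for 10 cycles, then exposed to library compounds; positive kinetic calcium responses during the agonist phase mark hits, with TRH as control.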
D1 antag: blocks dopamine activation of the human D1 receptor | P21728 | HEK293 TREx D1 cells, calcium flux, dopamine EC80; stronger effect = lower value | activity change, negative = inhibition, % at 10 µM | 3.2% of 360,000 active; in the data active = activity change below about -30%; also: % is scaled to controls: 0 for no effect and ±100 for the full control effect
Target sequence (P21728 whole entry, looked up): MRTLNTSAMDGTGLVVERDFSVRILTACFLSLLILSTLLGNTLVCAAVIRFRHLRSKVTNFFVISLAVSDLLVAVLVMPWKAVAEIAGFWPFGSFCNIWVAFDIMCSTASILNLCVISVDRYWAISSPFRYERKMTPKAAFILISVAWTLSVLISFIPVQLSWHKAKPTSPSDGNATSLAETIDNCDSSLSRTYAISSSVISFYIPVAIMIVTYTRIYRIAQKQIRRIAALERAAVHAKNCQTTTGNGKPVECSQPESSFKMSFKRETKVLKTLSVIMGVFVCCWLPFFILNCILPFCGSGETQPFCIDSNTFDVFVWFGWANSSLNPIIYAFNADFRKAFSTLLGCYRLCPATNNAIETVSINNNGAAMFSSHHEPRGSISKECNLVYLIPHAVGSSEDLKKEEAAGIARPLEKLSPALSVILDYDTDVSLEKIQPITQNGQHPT
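Kinetic fluorescence of a calcium dye serves as the read-out. D1-expressing Hek293 Trex cells, induced overnight at 30 C, are exposed to compound for 180 s before an EC80 dopamine addition, then read 180 s further.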
D1 ag: activates the human D1 dopamine receptor; P21728; activation, % at 2 µM; HEK293 T-REx D1 cells, calcium flux, agonist mode; 1% of 360,000 active; also: 0% is about no effect
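Inducible HEK293 T-REx D1 cells, force-coupled to calcium signalling, were plated at 4000 cells/well with tetracycline and held overnight at 30 C. After no-wash calcium dye loading, compound-evoked calcium rise over 180 s flagged agonists.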
TRHR enhancer: TRH receptor (human) allosteric enhancement; P34981; TRHR cells, fluo-8 calcium fluorescence, EC20 TRH enhancement; enhancement, % at 2 µM; 0.66% of 360,000 active; AID 493056; in the data active = enhancement above about 30%; also: 0% is about no effect
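TRHR-expressing cells loaded with fluo-8 calcium dye were read kinetically (ex 480/em 530) during compound addition, then stimulated with an EC20 of TRH (10 nM final). Enhancement of the Gq-mediated intracellular calcium response was scored.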
D1 potentiator: enhances dopamine response at the human D1 receptor; P21728; HEK293 TREx D1 cells, calcium flux, dopamine EC20 potentiation; potentiation, % at 10 µM; 0.036% of 360,000 active; AID 504651; in the data active = potentiation above about 30%; also: 0% is about no effect
The depositor's hits bear a star; . = no result shown. Hits are enriched below; roughly 4.7% of the tested compounds scored in any of these assays. Rule as the data show it, unless noted: active = activation above about 30%; inactive = the rest.

SMILES	TRHR agonist	D1 antag	D1 ag	TRHR enhancer	D1 potentiator
CCNC(=S)Nc1ccc(Cl)cc1	-0.4	9.8	4.8	-4.4	-6.2
COc1cc(CNCCc2ccc(S(N)(=O)=O)cc2)ccc1OCC(=O)NC(C)(C)C	1.2	7.1	2.0	6.1	-0.5
O=C(NCc1cc(C(F)(F)F)ccc1F)C1CCC(=O)N(C2CC2)C1 (centres undefined)	-0.1	-36.1*	2.0	-7.6	-0.5
O=C(Nc1ccc(N2CCOCC2)c(Cl)c1)c1cccnc1	0.9	1.6	0.8	-2.9	-5.5
O=C(NCCSCc1ccco1)c1ccc(=O)[nH]c1	1.4	-11.5	5.6	-3.2	.
O=C(CSc1nnc(-c2ccncc2)o1)NC1C2CC3CC(C2)CC1C3 (centres undefined)	-0.3	4.5	2.2	30.5*	-3.6
Cc1cc(=O)oc2cc(NS(=O)(=O)c3ccccc3)ccc12	0.3	-94.7*	1.2	8.1	2.5
Cc1ccccc1NC(=O)c1c(NC(=O)C(F)(F)F)sc2c1CCCCC2	3.0	-20.9	35.4*	12.4	-0.6
O=C(N=c1ccn(-c2nc3ccccc3nc2NS(=O)(=O)c2ccccc2)cc1)c1ccccc1Cl	4.7	3.8	38.3*	39.0*	-4.0
CN(CCC#N)c1ccc(/C=C(\C#N)c2ccccn2)cc1	-0.4	-19.3	4.5	1.2	-4.9
O=S(=O)(Nc1c(Br)cc(Br)c2cccnc12)C1CC1	-2.6	12.1	-1.0	-3.9	20.4
CC(=O)Nc1nonc1-c1nnc(SCC(=O)Nc2ccc(F)cc2F)n1-c1ccccc1	0.3	4.0	-1.7	0.2	0.1
Fc1ccc(-n2cc(-c3ccccc3)c3c(NN4CCOCC4)ncnc32)cc1	-1.0	-32.9*	1.0	0.3	-9.8
O=C1c2cccnc2Nc2ccccc2N1CCCF	-0.3	-32.8*	-0.3	-2.3	-3.4
CSc1ccc(S(=O)(=O)Nc2ccccc2C(=O)N2CCOCC2)cc1	-0.5	-8.5	2.3	12.7	3.4
CCCOc1ccc(CSC2=NCCN2)cc1[N+](=O)[O-]	0.1	4.3	7.7	2.9	-6.8
Cc1cccc(OCC(=O)N(Cc2ccc(C)o2)C2CCS(=O)(=O)C2)c1 (centres undefined)	-1.0	-19.6	2.9	-0.4	-2.1
Cc1nc(Nc2ccccc2Cl)sc1C(=O)Nc1ccccc1	-0.2	1.4	2.5	6.5	-9.8
Cc1cccc(-n2c(Cc3ccccc3)n[nH]c2=S)c1	0.2	-40.3*	0.7	-10.2	-4.7
COc1ccc(OC)c(-c2oc3ccccc3c(=O)c2O)c1	0.2	-21.9	-1.0	5.3	-0.9
CC(C)n1c(S(=O)(=O)O)nc2ccccc21	0.6	-33.6*	1.7	-5.0	-7.2
Cc1ccc(S(=O)(=O)N2CCC(C(=O)Nc3ccc4c(c3)OCO4)CC2)cc1	-0.4	-47.0*	1.8	2.9	-8.7
N#CC(C#N)=C(N)CSc1cccc[n+]1[O-]	0.5	6.2	1.8	34.5*	3.6
O=C(Nc1ccc(Br)cc1)Nc1ccccc1Cl	1.0	-41.1*	10.7	-5.8	-2.8
COc1cc(C(=O)OCc2cc(=O)n3nc(C(C)C)sc3n2)cc(OC)c1OC	0.5	19.5	1.1	7.1	-4.8
SMILES	TRHR agonist	D1 antag	D1 ag	TRHR enhancer	D1 potentiator
Cc1ccc(C)c(N=Cc2c(O)c3ccccc3oc2=O)c1	0.5	8.0	1.8	-0.4	-1.6
O=C(CNC(=O)C1CCCCCC1)OC(C(=O)Nc1cc(C(F)(F)F)ccc1Cl)c1ccccc1 (centres undefined)	-1.0	12.2	7.0	1.2	3.5
CCCN(CCC)CCCNC(=O)c1cc2cc3ccc(Cl)cc3nc2o1	0.7	-13.7	1.7	39.9*	-5.8
Cc1ccccc1NC(=O)Nc1ccccc1C(=O)NCc1ccccc1	0.3	-2.9	1.3	0.4	-2.7
Cc1ccccc1-c1nnn(Cc2cccc(S(=O)(=O)N3CCOCC3)c2)n1	0.0	-33.5*	13.0	4.3	-7.7
CCC(=O)N1CCc2cc(S(=O)(=O)NC(C(=O)NCCc3ccc(Cl)cc3)C(C)C)ccc21 (centres undefined)	-0.3	15.1	-0.9	6.8	10.2
Cc1ccc(CSc2nc(=O)c3c(n2C)NC(=O)CC3c2ccc(OC(C)C)cc2)cc1 (centres undefined)	6.6	-26.6	46.0*	-3.6	-0.1
COc1cccc(S(=O)(=O)N2CCN(S(=O)(=O)c3ccc4c(c3)OCCO4)CC2)c1	-2.3	15.5	1.8	-3.6	-3.0
Cc1ccc(NC(=O)C2CCN(S(=O)(=O)c3ccc(Cl)c(C(F)(F)F)c3)CC2)nc1	0.1	-39.1*	0.6	-10.8	-6.2
CCN(CC)S(=O)(=O)c1cccc(NC(=O)COC(=O)c2cccs2)c1	0.0	-14.9	12.3	-3.1	-7.5
Cc1nc(Nc2ccc(S(N)(=O)=O)cc2)sc1C(=O)Nc1ccccc1	0.3	-54.8*	0.5	7.3	-12.7
O=C(O)C(Sc1ccncn1)c1ccccc1 (centres undefined)	-0.1	-34.7*	1.4	1.9	2.4
Cc1ccc(S(=O)(=O)NCCCC(=O)O)cc1	0.4	-32.0*	0.1	19.2	2.0
Cc1ccc(/C=C/c2nc3ccccc3[nH]2)cc1	-1.3	-13.6	-0.6	7.7	-3.0
Cc1cccc(C(=O)NC(=S)Nc2ccc(S(=O)(=O)N3CCN(C)CC3)cc2)c1	0.1	-28.1	5.9	3.0	-21.2
Cc1cc(C)nc(NS(=O)(=O)c2ccc(NC(=O)C3COc4ccccc4O3)cc2)n1 (centres undefined)	-1.1	-60.2*	5.3	2.3	-2.0
CCOc1ccc(CCNC(=O)c2cccc(NC3=NC4CS(=O)(=O)CC4S3)c2)cc1 (centres undefined)	-0.9	-2.2	1.0	33.9*	-4.8
CC(=O)Nc1ccc(S(=O)(=O)NC2(C(F)(F)F)C(=O)Nc3c2c(=O)[nH]c(=O)n3-c2ccc(C)cc2)cc1 (centres undefined)	0.0	11.9	-0.8	15.7	-2.8
O=c1oc2ccccc2c2c1C(c1ccc(Cl)cc1)Nc1ccc3ccccc3c1-2 (centres undefined)	-0.4	-64.1*	1.2	9.6	-2.2
CNC(=O)C(=O)NCCC1CCCCN1S(=O)(=O)c1cccs1 (centres undefined)	-0.5	-4.9	1.6	-3.0	0.6
Cn1c(SCC(=O)NCC2CCCO2)nnc1-c1ccc(S(=O)(=O)N2CCCC2)cc1 (centres undefined)	0.1	7.9	3.1	37.6*	0.2
COc1ccc(NC(=O)NCCN2CCN(c3cc(OC)ccc3OC)CC2)cc1	-0.7	3.5	2.7	3.2	1.1
O=[N+]([O-])c1ccc(OCC(O)CN(CCO)CCO)cc1 (centres undefined)	-0.4	-34.7*	3.6	-2.4	-1.2
